SMILES strings stand for the structures. Where “and” joins values, the source holds several entries; their conditions need not be identical. Equal values may be shown once. This is part of a sample that, as a whole, favours compounds with a hit. Of some 83,000 tested, about 20% had one in any assay.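 In brief: 96-well plates, 48 h treatment, single concentration, percent growth endpoint.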 Calls of active or inactive are those of the source. How the source made its calls: active means growth percent below 10; inactive means the rest.

The assay deals with SNB-75 CNS. Kind of assay: NCI-60 one-dose screen, 48 h (100 = growth as untreated, 0 = no growth, -100 = all killed). The following applies: 10 µM unless noted.
Regarding `O=C(O)C1(C(=O)O)CCC1.[NH2-].[NH2-].[Pt+2]`, the growth was 84.7% (inactive) and 88.6% (inactive).
For the molecule `CC1(C)[C@@H](OC(=O)CCC(=O)O)CC[C@]2(C)[C@H]3C(=O)C=C4[C@@H]5C[C@@](C)(C(=O)O)CC[C@]5(C)CC[C@@]4(C)[C@]3(C)CC[C@@H]12`, the growth is -68.7% (active).
As for `CCNC(=O)Nc1ccc(-c2nc3c(c(N4CCOC[C@@H]4C)n2)CCN(C2COC2)C3)cc1`, the figure is 22.9% (inactive) and -33.2% (active).
Turning to `O=C1C2=C(C(=O)c3ccccc31)C(O)(S(=O)(=O)O)C(O)(S(=O)(=O)O)C1N=CC=CC21` (centres undefined), the growth was 61.1% (inactive) and 35.1% (inactive).
With `COc1ccc2c(=O)cc(-c3ccccc3)[nH]c2c1`, the growth is 13.8% (inactive) and 9.61% (active).
As for `COc1cc(Nc2nc3ccccc3nc2NS(=O)(=O)c2ccc(NC(=O)c3ccc(C)c(OC)c3)cc2)cc(OC)c1`, the growth is 32% (inactive) and -34.7% (active).
The value for `COc1cc(-c2nccc3cc4c(cc23)OCO4)cc(OC)c1OC` was 10.8% (inactive) and -9.99% (active).
In the case of `CCN(CC)CCC(CNc1ccnc2cc(Cl)ccc12)c1ccc(OC)cc1` (centres undefined), the growth is 68.6% (inactive) and 34.1% (inactive).
As for `CC(=O)Nc1ccc(O)cc1`, the figure is 99.8% (inactive) and 91.8% (inactive) and 104% (inactive); as for `c1ccc2c(CC3=NCCN3)cccc2c1`, 92.9% (inactive) and 105% (inactive); as for `Cc1nn(-c2ccc(Cl)cc2)c2ncnc(N/N=C/c3ccccc3O)c12`, -15.1% (active) and 35.9% (inactive).
The value for `CCN(CC)C(=S)SSC(=S)N(CC)CC` was 72.6% (inactive) and 93.2% (inactive); that for `Nc1nc(SC/C=C/CCl)c2[nH]cnc2n1` was 108% (inactive) and 101% (inactive); that for `CC1CCCC(=O)O1` (centres undefined) was 83.3% (inactive) and 95.6% (inactive).
Take `c1ccc(NCc2ccc3c(c2)OCO3)cc1`: the growth is 89.7% (inactive) and 95.8% (inactive).
For `CN(Cc1ccccc1)Cc1ccccc1`, the growth was 87.4% (inactive).
As for `O=[N+]([O-])c1ccc(N/N=C\c2cc(Br)ccc2O)nc1`, the figure is 38.3% (inactive) and 47.7% (inactive); as for `O=C(Nc1ccc(Br)cc1)c1cc(Br)ccc1O`, -10.1% (active) and 49.2% (inactive).
The value for `CN(C)c1ccc(C(=C2C=CC(=[N+](C)C)C=C2)c2ccccc2Cl)cc1` was -58.6% (active) and -96.1% (active).
For the molecule `O=C(Cc1cccc2ccccc12)N/N=C/c1ccc2c(c1)CCC2`, the growth was 80.2% (inactive).
As for `O=C(O)C1C2C=CC(C2)C1C(=O)O` (centres undefined), the figure is 102% (inactive) and 61.9% (inactive) and 89% (inactive).
Take `COc1cc(C(=O)c2ccc3c(c2)OCO3)cc(OC)c1OC`: the growth is 0.967% (active) and -9.36% (active).
The value for `O=C(CCc1ccc(O)cc1)N/N=C/c1cc(Br)ccc1O` was 79.4% (inactive).
Regarding `CC(=O)Oc1cc(C(=O)O)cc(OC(C)=O)c1OC(C)=O`, the growth is 88.1% (inactive) and 90.2% (inactive).
The value for `Cn1c(=O)c2[nH]c(CCCCCCCCc3nc4ccccc4[nH]3)nc2n(C)c1=O` was 93.5% (inactive) and 80.5% (inactive); that for `O=C1c2ccccc2C(=O)N1/N=C/c1ccc2c(c1)OCO2` was 104% (inactive); that for `S=C1SCN(Cc2ccccc2)CN1Cc1ccccc1` was 76.1% (inactive).
As for `Cc1ccc(-c2noc(CC(=O)c3ccc([N+](=O)[O-])cc3)n2)cc1`, the figure is 94.6% (inactive); as for `Oc1ccc(/C=C/c2ccccc2)cc1`, 68.7% (inactive) and 83.4% (inactive).
With `CC(=O)C(/C=N/C(N)=O)=C(/C)O`, the growth was 93.8% (inactive).
As for `COC(=O)c1nc(N)nc(C(=O)OC)c1C(=O)c1ccc(OC)cc1`, the figure is 95.2% (inactive) and 76% (inactive); as for `Cc1cc(O)c2c(c1)C(=O)c1cc(O)cc(O)c1C2=O`, 88% (inactive) and 86.7% (inactive); as for `C#CCN(C)Cc1ccccc1`, 106% (inactive) and 115% (inactive).
As for `CCN(CC)CCCC(C)Nc1ccnc2cc(Oc3ccccc3)ccc12` (centres undefined), the figure is 62.9% (inactive) and 99.8% (inactive); as for `COc1ccccc1NC(=O)OCC#CCOC(=O)Nc1ccccc1OC`, 92.9% (inactive) and 84.7% (inactive).
`Cc1cc(O)c(C(C)C)cc1S(=O)(=O)O` (tested in a mixture with another compound): the growth is 84.1% (inactive) and 10.4% (inactive) and 80.2% (inactive).
As for `Oc1c(CN2CCCCC2)ccc2cccnc12`, the figure is 82.5% (inactive) and 85.6% (inactive).
As for `NS(=O)(=O)c1cc2c(cc1Cl)NC(C(Cl)Cl)NS2(=O)=O` (centres undefined), the figure is 77.7% (inactive) and 114% (inactive).
Regarding `COc1cc2nc(N3CCN(C(=O)C4COc5ccccc5O4)CC3)nc(N)c2cc1OC` (centres undefined), the growth is 71.3% (inactive) and 76.9% (inactive) and 92.7% (inactive).

The record behind these values is PubChem BioAssay (NCI).
